The source of these data is PubChem BioAssay AID2331 (The Scripps Research Institute Molecular Screening Center, 2010).

This is one part of the list. Values without a mark were called inactive. Calls of active or inactive are those of the source. Rule as the data show it: active = inhibition above about 9.5%; inactive = the rest.

Chain of Serine/threonine-protein phosphatase 5 (Homo sapiens) (P53041 whole entry, looked up): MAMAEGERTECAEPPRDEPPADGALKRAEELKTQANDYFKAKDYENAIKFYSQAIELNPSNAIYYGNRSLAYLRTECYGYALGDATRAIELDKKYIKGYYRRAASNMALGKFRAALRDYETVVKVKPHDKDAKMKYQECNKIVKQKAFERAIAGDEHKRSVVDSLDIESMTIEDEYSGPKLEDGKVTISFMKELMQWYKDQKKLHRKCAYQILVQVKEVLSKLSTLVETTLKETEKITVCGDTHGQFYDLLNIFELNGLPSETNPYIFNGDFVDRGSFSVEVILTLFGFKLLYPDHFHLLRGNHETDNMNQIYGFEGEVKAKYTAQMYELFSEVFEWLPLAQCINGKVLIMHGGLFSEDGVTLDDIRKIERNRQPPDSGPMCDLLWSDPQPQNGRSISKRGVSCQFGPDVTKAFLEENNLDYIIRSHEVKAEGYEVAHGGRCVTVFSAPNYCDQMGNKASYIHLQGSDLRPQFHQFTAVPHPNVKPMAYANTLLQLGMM

The assay addresses Serine/threonine-protein phosphatase 5 (Homo sapiens) (UniProt P53041). As to the kind of experiment: inhibition of human PPP5C phosphatase activity – biochemical, fluorescence, confirmation (AID 2331). To be noted: Purified PP5, fluorogenic phosphatase substrate, at 6.7 µM, stronger effect = higher value.
Take `O=c1ccc2c(-c3ccccc3S(=O)(=O)O)c3ccc(O)c(O)c3oc-2c1O`: the inhibition – broadly, the drop in the measured response relative to a control, in per cent – is 3.55%.

For the compound `O=C(O)c1n[nH]nc1-c1ccccc1`, the inhibition is 41.3% (active).

For `O=[N+]([O-])c1cccc2ncccc12`, the inhibition is -1.87%. In the case of `COc1cc(C(F)(F)F)c(C(=O)N(C)c2ccc(Cl)cc2)cn1`, the inhibition is -0.02%. `Cc1nc(NC(CC(C)C)C(=O)O)c2nc(C)oc2n1` (stereo not drawn): the inhibition is -2.93%. Then `O=C(C1=C[C@H](c2ccc(C(F)(F)F)cc2)C[C@H](OCc2ccc(CO)cc2)O1)N1CCN(Cc2ccccc2)CC1`, with 3.97%; and `COc1cc(/C=C2/SC(=S)N(Cc3ccccc3)C2=O)cc(OC)c1O`, with 0.02%; and `CN(C)c1nc(N)nc(CSc2nnnn2-c2cccc3ccccc23)n1`, with -0.03%. With `N#Cc1c(N2CCCCC2)nc(N)c2c(N)nc(SCC(=O)O)cc12`, the inhibition is 36.8% (active). For `C[C@@]12C(=O)N(c3cccc(Br)c3)C(=O)N1[C@H](c1ccc(Cl)cc1)[C@@H]1C(=O)N(C3CCCCC3)C(=O)[C@@H]12` the value was 7.67%; for `Cc1nnc(SCc2nc3ccccc3nc2C)s1`, -2.92%.

On to `CCN1CCN(CCNC(=O)c2ccc(/C=C3/Sc4ccccc4N(Cc4cccc(C)c4)C3=O)cc2)CC1`, for which the inhibition is 1.06%. For `COc1ccc(OC)c(C(=O)c2ccc(C(=O)O)cc2)c1` the value was -7.99%. Then `Cc1sc(NC(=O)C2C3CCC(O3)C2C(=O)O)c(C(=O)OC(C)C)c1-c1ccc(Cl)cc1` (stereo not drawn), with 3.03%. Then `CCOC(=O)Nc1ccc2c(c1)N(C(=O)CN1CCN3CCCC3C1)c1ccccc1CC2` (stereo not drawn), with -4.11%; and `CNC(=S)NNC(=O)c1oc2nc(-c3ccccc3)cc(-c3ccco3)c2c1N`, with -5.36%. Turning to `COCCN1C=C2C(=O)C(C)(OC(=O)C3CCCC3)C(=O)C=C2C=C1c1ccsc1` (stereo not drawn), the inhibition is 43.5% (active). For `CN(c1ccccc1)S(=O)(=O)c1ccc(NC(=O)COc2ccccc2)cc1` the value was 1.21%.
